Most compounds without a hit are left out; they make up all but 21% or so of the library.
CHX counter = counter-screen hit for Shiga toxin inhibitors, cycloheximide; hit rate 12% among 300,000; AID 2314; cell reporter, cycloheximide protein synthesis inhibition counterscreen; max response, %; in the data active = max response mostly above about 13%, no sharp cut-off; inactive = mostly below about 14%; also: read at 38.3 µM for the half of the compounds with a filed dose; 0% is about no effect
Pf growth 48h = P. falciparum growth inhibition at 48 hours (one generation). P. falciparum luciferase growth in erythrocytes, 48 h. Potency, µM (titrated, usually from 28.7 µM), for inactives: at the top dose activity change, negative = inhibition, usual class: inhibitors. hit rate 5.9% among 310,000; also: potency is read from the fitted curve at half-maximal effect; % is scaled to controls: 0 for no effect and ±100 for the full control effect
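Firefly luciferase activity from engineered P. falciparum reports growth; inhibitors lower the luminescent signal. Cultures contained 2% hematocrit erythrocytes at 0.1% final parasitemia.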
Shiga toxin inh = inhibitors of Shiga toxin in Vero cells | hit rate 9.2% among 290,000 | Vero cells, Shiga toxin protein synthesis inhibition reporter | AID 2315 | inhibition, % at 38.7 µM; in the data active = inhibition mostly above about 28%, no sharp cut-off; inactive = mostly below about 43%; also: 0% is about no effect
Pf growth 96h = inhibits malaria parasite growth, 96 h | P. falciparum luciferase reporter growth, 96 h | Potency, µM (top dose mostly 28.7 µM), for inactives: top-dose activity change, negative = inhibition, most hits filed as inhibitors | hit rate 6.9% among 320,000 | AID 504834; also: potency is read from the fitted curve at half-maximal effect; % is scaled to controls: 0 for no effect and ±100 for the full control effect
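Plates of compound plus infected erythrocytes (2% hematocrit, 0.05% parasitemia final) incubate 96 hours, 37 C, 5% CO2. Detection reagent added; reduced luminescence from the parasites' luciferase reporter flags inhibition.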
AMA1 RON2 block = inhibitors of Plasmodium falciparum AMA1-RON2 interaction; AlphaScreen AMA1-biotinylated RON2 peptide binding; Potency, µM (top dose mostly 58.2 µM), inactives show at the top dose activity change, negative = inhibition, usual class: inhibitors; hit rate 0.2% among 360,000; AID 720542;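 also: potency is read from the fitted curve at half-maximal effect; 0% = vehicle wells and -100% = peptide control; nearly all actives have a fitted effect of over 45% in size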
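AMA1 (3D7) with his tag at 25 nM final met compounds first, then biotinylated RON2 peptide at 25 nM; detection used donor plus acceptor beads, 10 µg/mL apiece, read by AlphaScreen after 30 min at room temperature.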
HCV inhibitor = blocks hepatitis C virus | AID 651820 | hit rate 3.4% among 340,000 | Potency, µM (highest dose often 41.8 µM), without a hit: top-dose activity change, negative = inhibition, hits mostly inhibitors | Huh7.5.1 HCVcc-Cre infection, luciferase reporter, 44 h; also: potency is read from the fitted curve at half-maximal effect; % is scaled to controls: 0 for no effect and ±100 for the full control effect
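Infectious HCVcc-Cre (~0.5 moi) was added to cells just after compound, with cells seeded 4 h earlier at 1,000 per well. Luciferase activity after 44 h culture reported infection; substrate was incubated 15 min at room temperature before reading.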
Starred values were filed as active, the others as inactive; i = inactive; ? = inconclusive; · = no result shown; ! = not active in a repeat; [ ] = another dose, or the depositor's remark. Unless noted, calls follow the shape of the dose curve; as a rule, active = well fitted curve in the direction sought with a large enough effect; inconclusive = small, poorly fitted or top-dose-only effect, or another doubt; inactive = no such curve, though single readings can be large; an effect the other way counts as inactive or inconclusive.

SMILES | CHX counter | Pf growth 48h | Shiga toxin inh | Pf growth 96h | AMA1 RON2 block | HCV inhibitor
OCC[C@@H]1C[C@H](O)[C@@H](O)[C@]2(OCc3ccc(CO)cc32)O1 | · | · | · | · | 22% | ·
O=S(=O)(c1ccc(Cl)cc1)N1CCCN(c2nc3ccc(Cl)cc3s2)CC1 | -1 | 0% | -7 | 4% | -6% | 15%
CS(=O)(=O)Cc1ccc(C(=O)N(CCc2ccccc2)Cc2ccccc2)cc1 | -2 | -10% | 11 | -13% | -9% | 0%
O=C(C1CC(=O)N(c2ccc(F)cc2)C1)N1CCC(c2nc3ccccc3[nH]2)CC1 (stereo unspecified) | · | ? | · | 8.3µM* | -7% | 8%
CCCCOc1ccc(CSc2n[nH]c(C)n2)cc1 | 33* | ? | 93* | 6% | 26% | ?
CCOC(=O)c1sc2nc3c(SCCC#N)cc(C(=O)c4cc(F)ccc4O)cn3c(=O)c2c1C | -3 | 0.83µM* | 1 | 0.83µM* | -2% | -12%
Cc1ccc(Nc2n[nH]c(=S)s2)cc1 | · | · | · | · | 155% | ·
NNc1n[nH]c(=S)n1N | 40* | ? | 63* | -16% | 70% | 17%
COC(=O)C1=C(c2ccc(-c3ccccc3)c(F)c2)C[C@@H]2CC[C@H]1N2C(=O)NCC1CC1 | · | 4.7µM* | · | ? | 10% | ?
O=C(Nc1nc2cc3c(cc2s1)OCCO3)c1ccco1 | -8 | -39% | -14 | -65% | -5% | ?
Cc1cccc(OCc2nnc(SCC(=O)N3c4ccccc4CCc4ccccc43)o2)c1 | 3 | 10µM* | -8 | ? | -1% | -27%
O=C(Nc1cccc2cccnc12)c1ccc(Br)cc1 | 31* | · | 44 | · | · | ·
CC1(c2nnc(Cc3ccccc3)o2)CC(c2ccccc2[N+](=O)[O-])=NO1 (stereo unspecified) | · | 6% | · | 76% | -1% | 4%
Oc1c(Cl)cc(Cl)cc1CNc1nc2ccccc2[nH]1 | -4 | 0% | · | ? | 19% | 1%
COc1ccc(C(=O)CC(=O)C(=O)Nc2ccc(C)c(Cl)c2)cc1 | 23* | · | 29 | 14% | 108% | -2%
COC(=O)C1=C(c2ccc(F)cc2OCc2ccccc2)C[C@@H]2CC[C@H]1N2C(=O)N1CCC(C)CC1 | · | 7.4µM* | · | ? | -2% | ?
COC(=O)c1sccc1NC(=O)Nc1cc(C)cc(C)c1 | 47* | 55% | 80* | 4.7µM* | -13% | -13%
CC(=O)OCC(NC(=O)C(Cc1ccccc1)NC(=O)OC(C)(C)C)C1OC(n2cc(C)c(=O)[nH]c2=O)C(OC(C)=O)C1OC(C)=O (stereo unspecified) | 11 | · | -14 | · | · | ·
O=C(CN1CCN(C(=O)c2ccc(-c3nc4ccccc4s3)o2)CC1)Nc1ccccc1Cl | · | ? | · | ? | -5% | 11µM*
Cc1cc(C)cc(NC(=O)CSc2nnc(CNC(=O)c3ccco3)n2C)c1 | · | ? | · | -41% | -2% | -7%
COc1ccccc1N(C(C)=O)c1nc(C)cc(C)c1C#N | -3 | -19% | 2 | 9.3µM* | -4% | 9%
Nc1ncnc(N2CCOCC2)c1N | -1 | 7% | -8 | 3% | -15% | 24%
CCOC(=O)[C@H](CCc1ccccc1)N[C@@H](C)C(=O)N1CCC[C@@H]1C(=O)O | · | 0% | · | 0% | 27% | 13%
O=C1C(Cl)=C(N2CCOCC2)C(=O)N1CCc1ccccc1 | 47* | 106% | 133* | ? | 49% | 25%
CC(=O)O[C@H]1C(=O)[C@@]2(C)C([C@H](OC(=O)c3ccccc3)[C@]3(O)C[C@H](OC(=O)[C@H](O)[C@@H](NC(=O)c4ccccc4)c4ccccc4)C(C)=C1C3(C)C)[C@]1(OC(C)=O)CO[C@@H]1C[C@H]2O (stereo partly specified) | -3 | ? | 8 | ? | -12% | ?
SMILES | CHX counter | Pf growth 48h | Shiga toxin inh | Pf growth 96h | AMA1 RON2 block | HCV inhibitor
COc1ccccc1NC(=O)CCSc1nc(C)cs1 | -3 | 13% | -5 | 84% | 12% | -7%
CCCCCCNC(=O)CC(c1ccccc1)c1cc(Br)ccc1O (stereo unspecified) | -6 | 12µM* | 6 | ? | 2% | ?
CCOC(=O)C1(Cc2ccccc2)CCCN(C(=O)COc2ccccc2OC)C1 (stereo unspecified) | · | · | · | · | -9% | ·
Cc1cc(C)nc(Nc2ccc(N3CCOCC3)cc2)n1 | 17* | · | 70 | · | -7% | 8%
O=C(CC1Nc2ccccc2NC1=O)c1ccccc1 (stereo unspecified) | 31* | · | 46 | ? | · | ·
CC(C)OC(=O)c1ccc(NCc2cc(O)ccc2O)cc1 | · | · | · | · | -16% | 3.5µM*
OCC1(Cc2ccc(Cl)cc2)CCN(Cc2ccccc2F)CC1 | 1 | 13µM* | -10 | ? | 0% | -4%
CCCC1=NN(c2ccc([N+](=O)[O-])cc2)C(=O)/C1=C\N(C)C | 11* | 28% | 24 | 17% | 18% | -8%
Cc1ccc(N2CC(C(=O)N3CCC(c4nc5ccccc5[nH]4)CC3)CC2=O)cc1C (stereo unspecified) | · | ? | · | 10µM* | -7% | -5%
COc1cccc(-c2nn(C)c3sc(C(=O)N4CCN(c5ccccn5)CC4)cc23)c1 | 7 | ? | -9 | ? | ? | 10µM*
CC1(C)CCCN(C(=O)c2ccc3c(c2NCCO)C(=O)c2ccccc2C3=O)C1 | -5 | 13µM* | 2 | ? | ? | ?
O=[N+]([O-])c1ccccc1/C=C\C=N\N1CCN(c2ccccc2)CC1 | 25* | -19% | 56 | ? | ? | ?
C[N+]12CCC(CC1)C(C(O)(c1ccccc1)c1cccs1)C2 (stereo unspecified) | -3 | 12µM* | -2 | 2.6µM* | 9% | 6%
CC(C)(C)c1cc(CCC(=O)NCc2cccnc2)cc(C(C)(C)C)c1O | 9 | 17% | -11 | -16% | 1% | -30%
CC(C)C(=O)Nc1nc2cc3c(cc2s1)OCCO3 | 55* | 292% | 93* | 185% | 0% | ?
CCCn1c(SCC(=O)Nc2ccc(S(=O)(=O)N3CCOCC3)cc2)n[nH]c1=O | · | · | · | · | -2% | ·
O=C(CC(c1ccccc1)c1ccccc1)NCCOCc1ccccc1 | -3 | 10% | -1 | ? | 5% | -21%
O=C(Nc1ccccc1)N1CCCC(c2nc(-c3cccs3)no2)C1 (stereo unspecified) | 19* | 21% | 80* | · | -5% | ?
Clc1ccc2nc(N3CCN(c4ccccc4)CC3)sc2c1 | 37* | i | 135* | · | 0% | 6%

Screening results from PubChem BioAssay.
